Data: PubChem BioAssay (Tox21)
A number with no mark means an inactive call. Records with an inconclusive call do not appear. Where a call stands in place of a potency, no number is given. Active and inactive are the calls of the source. Calls come from the whole dose curve; as a rule, active = well fitted curve in the direction sought with a large enough effect in the repeat runs; inconclusive = weak or mixed curves; inactive = no such curve, though single readings can be large; an effect the other way counts as inactive or inconclusive.

Key:
[1] = qHTS RealTime-Glo MT Cell Viability Assay in HepG2 cells - 40 hour (AID 1224870); note: nearly all actives have a fitted effect of over 50% in size; note: potency is the fitted concentration of half-maximal effect
Method in brief: (§1)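 HepG2 cells (600/well) mixed with RealTime-Glo MT reagent, settled 5 h at 37 C/5% CO2 before compound addition. Nonlytic NanoLuc luminescence from viable-cell prosubstrate reduction read repeatedly during 40 h treatment at 37 C.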

[2] = A CellTox Green Cytotoxicity Assay to monitor cytotoxicity in HEK293 cells - 40 hour (AID 1224871); note: nearly all actives have a fitted effect of over 45% in size; note: potency is the fitted concentration of half-maximal effect
Method in brief: (§2)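 Fluorescence from a DNA-binding dye excluded by viable cells was measured repeatedly in the same HEK293 wells (600 cells/well) during continuous compound exposure at 37 C. Each assay gives one read point: 0, 8, 16, 24, 32 or 40 h.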

[3] = qHTS RealTime-Glo MT Cell Viability Assay in HEK293 cells - 16 hour (AID 1224872); note: nearly all actives have a fitted effect of over 50% in size; note: potency is the fitted concentration of half-maximal effect
Method in brief: (§3)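 Luminescence generated by NanoLuc from substrate produced by living HEK293 cells served as the viability signal. Each value reflects the reading at its stated time point during continuous 40 h compound exposure at 37 C.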

[4] = qHTS RealTime-Glo MT Cell Viability Assay in HepG2 cells - 8 hour (AID 1224873); note: nearly all actives have a fitted effect of over 55% in size; note: potency is the fitted concentration of half-maximal effect
Method in brief: as §1

[5] = A CellTox Green Cytotoxicity Assay to monitor cytotoxicity in HEK293 cells - 24 hour (AID 1224875); note: nearly all actives have a fitted effect of over 45% in size; note: potency is the fitted concentration of half-maximal effect
Method in brief: as §2

[6] = A CellTox Green Cytotoxicity Assay to monitor cytotoxicity in HepG2 cells - 16 hour (AID 1224876); note: nearly all actives have a fitted effect of over 45% in size; note: potency is the fitted concentration of half-maximal effect
Method in brief: (§4)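 Real-time cytotoxicity: fluorescence of a cell-impermeant cyanine dye binding DNA of dead HepG2 cells, measured repeatedly (0–40 h) during compound exposure at 37 C. Cells seeded 600/well with reagent, dosed after 5 h.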

[7] = qHTS RealTime-Glo MT Cell Viability Assay in HepG2 cells - 32 hour (AID 1224877); note: nearly all actives have a fitted effect of over 55% in size; note: potency is the fitted concentration of half-maximal effect
Method in brief: (§5)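 Tox21 10K library screened in qHTS format on HepG2 cells carrying RealTime-Glo reagents. Compounds were added after a 5 h preincubation, and the luminescent signal from continuous culture was measured repeatedly during 40 h treatment.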

[8] = A CellTox Green Cytotoxicity Assay to monitor cytotoxicity in HepG2 cells - 24 hour (AID 1224878); note: nearly all actives have a fitted effect of over 45% in size; note: potency is the fitted concentration of half-maximal effect
Method in brief: as §4

[9] = A CellTox Green Cytotoxicity Assay to monitor cytotoxicity in HepG2 cells - 40 hour (AID 1224879); note: nearly all actives have a fitted effect of over 40% in size; note: potency is the fitted concentration of half-maximal effect
Method in brief: as §4

[10] = qHTS RealTime-Glo MT Cell Viability Assay in HEK293 cells - 0 hour (AID 1224880)
Method in brief: (§6)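 Luminescence, which tracks viable cell number through reduction of the prosubstrate to a NanoLuc substrate, was read over continuous 37 C culture. Cells (600/well) were premixed with reagent and rested 5 h before 23 nL of compound in DMSO was pinned.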

[11] = A CellTox Green Cytotoxicity Assay to monitor cytotoxicity in HEK293 cells - 32 hour (AID 1224881); note: nearly all actives have a fitted effect of over 40% in size; note: potency is the fitted concentration of half-maximal effect
Method in brief: as §2

[12] = A CellTox Green Cytotoxicity Assay to monitor cytotoxicity in HepG2 cells - 0 hour (AID 1224882); note: nearly all actives have a fitted effect of over 35% in size; note: potency is the fitted concentration of half-maximal effect
Method in brief: as §4

[13] = A CellTox Green Cytotoxicity Assay to monitor cytotoxicity in HepG2 cells - 32 hour (AID 1224883); note: nearly all actives have a fitted effect of over 50% in size; note: potency is the fitted concentration of half-maximal effect
Method in brief: as §4

[14] = A CellTox Green Cytotoxicity Assay to monitor cytotoxicity in HEK293 cells - 8 hour (AID 1224884); note: nearly all actives have a fitted effect of over 35% in size; note: potency is the fitted concentration of half-maximal effect
Method in brief: as §2

[15] = qHTS RealTime-Glo MT Cell Viability Assay in HepG2 cells - 16 hour (AID 1224885); note: nearly all actives have a fitted effect of over 50% in size; note: potency is the fitted concentration of half-maximal effect
Method in brief: as §5

[16] = qHTS RealTime-Glo MT Cell Viability Assay in HEK293 cells - 24 hour (AID 1224886); note: nearly all actives have a fitted effect of over 50% in size; note: potency is the fitted concentration of half-maximal effect
Method in brief: as §3

[17] = qHTS RealTime-Glo MT Cell Viability Assay in HEK293 cells - 8 hour (AID 1224887); note: nearly all actives have a fitted effect of over 50% in size; note: potency is the fitted concentration of half-maximal effect
Method in brief: as §6

[18] = A CellTox Green Cytotoxicity Assay to monitor cytotoxicity in HEK293 cells - 16 hour (AID 1224888); note: nearly all actives have a fitted effect of over 35% in size
Method in brief: as §2

[19] = qHTS RealTime-Glo MT Cell Viability Assay in HepG2 cells - 0 hour (AID 1224889); note: nearly all actives have a fitted effect of over 50% in size
Method in brief: as §5

[20] = qHTS RealTime-Glo MT Cell Viability Assay in HEK293 cells - 40 hour (AID 1224874); conditions: RealTime-Glo luminescence; max response: stronger effect = lower value; note: nearly all actives have a fitted effect of over 50% in size; note: potency is the fitted concentration of half-maximal effect
Method in brief: as §6

O=C(O)C[C@H](NC(=O)OCc1ccccc1)C(=O)O
Potency [1]: inactive
Potency [2]: inactive
Potency [3]: inactive
Potency [4]: inactive
Potency [5]: inactive
Potency [6]: inactive
Potency [7]: inactive
Potency [8]: inactive
Potency [9]: inactive
Potency [10]: inactive
Potency [11]: inactive
Potency [12]: inactive
Potency [13]: inactive
Potency [14]: inactive
Potency [15]: inactive
Potency [16]: inactive
Potency [17]: inactive
Potency [18]: inactive
Potency [19]: inactive

CC1(C)S[C@@H]2[C@H](NC(=O)C(c3ccccc3)S(=O)(=O)O)C(=O)N2[C@H]1C(=O)O (stereo not given in full)
Potency [1]: inactive
Potency [2]: inactive
Potency [3]: inactive
Potency [4]: inactive
max response [20]: 0.0341%
Potency [5]: inactive
Potency [7]: inactive
Potency [8]: inactive
Potency [9]: inactive
Potency [10]: inactive
Potency [11]: inactive
Potency [12]: inactive
Potency [13]: inactive
Potency [15]: inactive
Potency [17]: inactive
Potency [19]: inactive

Cc1cscn1
Potency [1]: inactive
Potency [2]: inactive
Potency [3]: inactive
Potency [4]: inactive
max response [20]: 11.3%
Potency [5]: inactive
Potency [6]: inactive
Potency [8]: inactive
Potency [9]: inactive
Potency [10]: inactive
Potency [11]: inactive
Potency [12]: inactive
Potency [13]: inactive
Potency [14]: inactive
Potency [15]: inactive
Potency [16]: inactive
Potency [17]: inactive
Potency [18]: inactive
Potency [19]: inactive

COC(=O)CCS
Potency [1]: inactive
Potency [2]: inactive
Potency [3]: inactive
Potency [4]: inactive
max response [20]: 21.6%
Potency [5]: inactive
Potency [9]: inactive
Potency [10]: inactive
Potency [11]: inactive
Potency [13]: inactive
Potency [14]: inactive
Potency [18]: inactive
Potency [19]: inactive

CC(=O)OCC(=O)NCCCOc1cccc(CN2CCCCC2)c1
Potency [1]: inactive
Potency [2]: inactive
Potency [3]: inactive
Potency [4]: inactive
max response [20]: 1.71%
Potency [5]: inactive
Potency [6]: inactive
Potency [9]: inactive
Potency [10]: inactive
Potency [11]: inactive
Potency [13]: inactive
Potency [14]: inactive
Potency [16]: inactive
Potency [17]: inactive
Potency [19]: inactive

CNC(=O)c1cnn(-c2nc(N)c3ncn([C@@H]4O[C@H](CO)[C@@H](O)[C@H]4O)c3n2)c1
Potency [1]: inactive
Potency [2]: inactive
Potency [3]: inactive
Potency [4]: inactive
max response [20]: 4.42%
Potency [5]: inactive
Potency [6]: inactive
Potency [8]: inactive
Potency [9]: inactive
Potency [10]: inactive
Potency [11]: inactive
Potency [12]: inactive
Potency [13]: inactive
Potency [14]: inactive
Potency [15]: inactive
Potency [17]: inactive
Potency [18]: inactive
Potency [19]: inactive

OCCN1CCN(CCCN2c3ccccc3Sc3ccc(Cl)cc32)CC1
Potency [1]: 23.9 µM (active)
Potency [2]: 26.8 µM (active)
Potency [3]: 23.9 µM (active)
Potency [4]: 23.9 µM (active)
Potency [20]: 23.9 µM (active)
Potency [7]: 23.9 µM (active)
Potency [8]: 15.1 µM (active)
Potency [9]: 19 µM (active)
Potency [11]: 26.8 µM (active)
Potency [12]: inactive
Potency [13]: 16.9 µM (active)
Potency [15]: 23.9 µM (active)
Potency [16]: 23.9 µM (active)

CCCCCCCC/C=C\CCCCCCCCO
Potency [1]: inactive
Potency [2]: inactive
Potency [3]: inactive
Potency [4]: inactive
max response [20]: 15%
Potency [5]: inactive
Potency [7]: inactive
Potency [8]: inactive
Potency [9]: inactive
Potency [10]: inactive
Potency [11]: inactive
Potency [12]: inactive
Potency [13]: inactive
Potency [14]: inactive
Potency [15]: inactive
Potency [16]: inactive
Potency [17]: inactive
Potency [18]: inactive
Potency [19]: inactive

Cc1ccc(C(C)(C)O)cc1
Potency [1]: inactive
Potency [2]: inactive
Potency [3]: inactive
Potency [4]: inactive
max response [20]: -0.324%
Potency [5]: inactive
Potency [6]: inactive
Potency [8]: inactive
Potency [9]: inactive
Potency [10]: inactive
Potency [11]: inactive
Potency [12]: inactive
Potency [13]: inactive
Potency [14]: inactive
Potency [15]: inactive
Potency [16]: inactive
Potency [17]: inactive
Potency [19]: inactive

COc1cc(Nc2c(C#N)cnc3cc(OCCCN4CCN(C)CC4)c(OC)cc23)c(Cl)cc1Cl
Potency [1]: 23.9 µM (active)
Potency [2]: 21.3 µM (active)
Potency [3]: 19 µM (active)
Potency [20]: 7.56 µM (active)
Potency [5]: 21.3 µM (active)
Potency [6]: 23.9 µM (active)
Potency [7]: 21.3 µM (active)
Potency [8]: 16.9 µM (active)
Potency [9]: 9.52 µM (active)
Potency [10]: inactive
Potency [11]: 21.3 µM (active)
Potency [12]: inactive
Potency [13]: 9.52 µM (active)
Potency [14]: inactive
Potency [16]: 9.52 µM (active)
Potency [17]: 23.9 µM (active)
Potency [18]: inactive

C[C@@H]1CN(CCCn2c3ccccc3c3ccccc32)C[C@H](C)N1
Potency [1]: 23.9 µM (active)
Potency [2]: 23.9 µM (active)
Potency [3]: 26.8 µM (active)
Potency [5]: 23.9 µM (active)
Potency [7]: 23.9 µM (active)
Potency [8]: 26.8 µM (active)
Potency [9]: 23.9 µM (active)
Potency [11]: 23.9 µM (active)
Potency [12]: inactive
Potency [13]: 23.9 µM (active)
Potency [14]: 23.9 µM (active)

Nc1cccc2c1CN(C1CCC(=O)NC1=O)C2=O (stereo not given)
Potency [1]: inactive
Potency [2]: inactive
Potency [3]: inactive
Potency [4]: inactive
Potency [5]: inactive
Potency [6]: inactive
Potency [9]: inactive
Potency [10]: inactive
Potency [11]: inactive
Potency [12]: inactive
Potency [13]: inactive
Potency [14]: inactive
Potency [15]: inactive
Potency [17]: inactive
Potency [18]: inactive
Potency [19]: inactive

O=C1c2ccccc2C(=O)N1CCc1noc(-c2ccc(CN3CCCCCC3)s2)n1
Potency [1]: inactive
Potency [2]: 40 µM (active)
Potency [3]: 22.5 µM (active)
Potency [20]: 20.1 µM (active)
Potency [5]: inactive
Potency [6]: 20.1 µM (active)
Potency [7]: inactive
Potency [8]: 31.8 µM (active)
Potency [9]: 35.7 µM (active)
Potency [10]: inactive
Potency [12]: 35.7 µM (active)
Potency [13]: 35.7 µM (active)
Potency [14]: 35.7 µM (active)
Potency [16]: 35.7 µM (active)
Potency [17]: 35.7 µM (active)
Potency [19]: inactive
